Experimental data: PubChem BioAssay AID493192 (National Center for Advancing Translational Sciences (NCATS), 2011)
Inconclusive results are not listed. A call without a number means that no potency is given here. The source made the active and inactive calls. Calls come from the whole dose curve; as a rule, active = well fitted activation curve with a large enough effect; inconclusive = small, poorly fitted or top-dose-only effect; inactive = no such curve, though single readings can be large or run the other way.

experiment: qHTS Assay for Identifying a Potential Treatment of Ataxia-Telangiectasia: Hit Validation; conditions: Ataxia-telangiectasia cell-based hit validation qHTS, in ATM-null A-T patient fibroblasts; series mostly up to 76.9 µM;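 note: phospho-KAP1 level by AlphaLISA as a proxy for ATM-like kinase activity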
Method in brief: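 hTERT-immortalized A-T patient fibroblasts (F2112) were dosed at up to 76.7 uM final for 60 min at 37C. After a further 30 min incubation, cells were lysed, and phospho-KAP1 was detected by AlphaLISA after 6 hr at 25C.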
Potency is the fitted concentration of half-maximal effect.

Row | SMILES | Potency
1 | CC(C)CN(CC(C)C)C(=O)c1cc2c(=O)n3ccccc3nc2s1 | inactive
2 | COc1ccc(-c2cc(C(F)(F)F)c(C#N)c(SCC(=O)O)n2)cc1OC | inactive
3 | CC(C)(C=O)C1=CC(=O)c2ccccc2C1=O | 20.7 µM (active)
4 | CCN(CC)CCNC(=O)CCc1c(C)nc2c(c(C)nn2-c2ccc(C)cc2)c1C | inactive
5 | COc1ccc(N(CCC#N)C(=O)/C(C#N)=C\c2cccs2)cc1 | inactive
6 | COC1=C(N)C(=O)c2nc(-c3nc(C(=O)O)c(C)c(-c4ccc(OC)c(OC)c4O)c3N)ccc2C1=O | inactive
7 | CNC(=O)/C=C/c1cc(C(=O)c2ccc(Cl)cc2Cl)cn1C | inactive
8 | CCS(=O)(=O)N1Cc2ccccc2CC1C(=O)Nc1cccc(OC)c1 (configuration not stated) | inactive
9 | Cc1ccc(-c2noc(CCC(=O)NC3CCN(Cc4ccccc4)CC3)n2)cc1 | inactive
10 | CCc1oc(C(=O)OC)cc1CSC(=N)N | inactive
11 | Oc1cccc(NC(=S)N=Nc2c(O)[nH]c3ccccc23)c1 | inactive
12 | CCOC(=O)C1CCN(C(=O)c2cc3cc(Cl)ccc3[nH]2)CC1 | inactive
13 | CC1=NN(C(C#N)c2ccc([N+](=O)[O-])cc2)C(C)(C)C1 (configuration not stated) | inactive
14 | COc1cccc(CN(C)CC(=O)NCc2ccc(F)cc2)c1OC | inactive
15 | Cc1nnc(SCC(=O)NC(=O)Nc2ccc3c(c2)OCCO3)n1N | inactive
16 | CN1C[C@@H]2C(c3ccccc3)C3(c4ccccc4)CC2(C3)[C@H]1c1ccccc1 (some centres not stated) | 18.4 µM (active)
17 | COC(=O)Cn1ccc2cc(S(=O)(=O)N3CCCCC3)ccc21 | inactive
18 | Cc1cc(C)c2c(Cn3ccnc3)cc(=O)oc2c1 | inactive
19 | COCCNC(=O)c1c(N)n(-c2cccc(C)c2)c2nc3ccccc3nc12 | 41.2 µM (active)

Row | SMILES | Potency
20 | Cc1nc(Nc2ccc(Cl)cc2)c2oc3ccccc3c2n1 | inactive
21 | COc1ccc(C2/C=C\CN(S(=O)(=O)c3ccc4ccccc4c3)CC(=O)N2Cc2ccc(F)cc2)cc1 (configuration not stated) | 29.2 µM (active)
22 | CCn1nc(C)c(CNC(=O)c2cc(COc3ccc(F)cc3Cl)on2)c1C | inactive
23 | O=C(c1nn2c(C(F)(F)F)cc(-c3ccc(F)cc3)nc2c1Cl)N1CCOCC1 | inactive
24 | Cc1ccc(C(=O)c2c(C)oc3c2C(=O)C(=O)c2ccccc2-3)cc1 | 26 µM (active)
25 | Cc1oc2c(c(C)cc3oc(=O)c(CC(=O)NCC(=O)NCC(=O)O)c(C)c32)c1C | 32.8 µM (active)
26 | Cc1nc(SCC(=O)Nc2cc(C(N)=O)cc(C(N)=O)c2)c2c(C)c(C)sc2n1 | inactive
27 | O=C(O)CCC(=O)NN1C(=O)c2ccccc2NC1c1ccco1 (configuration not stated) | inactive
28 | CCOC(=O)c1cccc(N2C(=O)C3C4C=CC(CC4)C3C2=O)c1 (configuration not stated) | inactive
29 | CN(C)C(=O)c1nc2ccc(Cl)cn2c1CNCc1cccc(OC(F)(F)F)c1 | inactive
30 | COCCCNC(=O)c1c[nH]c2ccc(S(=O)(=O)N(C)c3ccccc3C)cc2c1=O | inactive
31 | O=C(c1ccc(F)cc1)N1CCC(c2ccccc2)C1 (configuration not stated) | inactive
32 | O=C(CNCc1cccs1)Nc1cc(S(=O)(=O)N2CCCC2)ccc1Cl | inactive
33 | COc1ccc(CCNC(=O)C2CCN(S(=O)(=O)c3ccc(OC)c(OC)c3)CC2)cc1OC | inactive
34 | CC(=O)Nc1ccc(S(=O)(=O)NCC2(N3CCOCC3)CCCCC2)cc1 | inactive
35 | CCOC(=O)N1CCN(c2nc(N(c3ccccc3)c3ccccc3)nc(-n3ccnc3)n2)CC1 | inactive
36 | CCNC(=S)N(CCc1c(C)[nH]c2ccccc12)Cc1cccnc1 | inactive
37 | CCCc1ccc(S(=O)(=O)Nc2ccc(C)c(NS(C)(=O)=O)c2)cc1 | inactive
